Out of some 220,000 compounds screened, about 1,600 (0.73%) were called active. This excerpt belongs to a sample that is enriched for actives. A number with no mark means an inactive call.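 The calls were made as follows: active = inhibition above about 70% (limit read from the data); inactive = the rest.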
target: 14-3-3 protein zeta/delta (Bos taurus) (UniProt P63103); experiment: disruptors of 14-3-3 zeta phospho-Bad complex – biochemical, TR-FRET, bovine 14-3-3 zeta, primary screen (AID 781); conditions: TR-FRET 14-3-3zeta/Dy647-pBad peptide displacement, 1 h; at 21.7 µM; stronger effect = higher value;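 also: 0% = full 14-3-3 plus peptide FRET controls and 100% = background without 14-3-3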
Sequence (P63103 whole entry, looked up): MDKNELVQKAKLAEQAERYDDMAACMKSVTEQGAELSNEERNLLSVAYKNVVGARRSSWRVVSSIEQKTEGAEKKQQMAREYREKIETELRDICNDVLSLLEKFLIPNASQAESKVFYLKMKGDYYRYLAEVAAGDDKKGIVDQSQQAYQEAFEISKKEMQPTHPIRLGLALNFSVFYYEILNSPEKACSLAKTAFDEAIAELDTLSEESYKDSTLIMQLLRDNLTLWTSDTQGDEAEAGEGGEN

| Compound | inhibition |
| --- | --- |
| Nc1nc(-c2sc3nc4c(cc3c2N)CCCC4)nc(N2CCOCC2)n1 | -13.9% |
| Oc1ccccc1N1CCN(c2ncnc3sc(-c4ccccc4)cc23)CC1 | -3.44% |
| Cc1ccc(N2C(=O)CC(N3CCSCC3)C2=O)c(C)c1 (configuration not stated) | 0.9% |
| O=c1[nH]c(=S)[nH]c2[nH]c(=S)[nH]c12 | 73.3% (active) |
| O=C(Oc1cccnc1)c1cc2ccccc2oc1=O | 17.9% |
| COc1ccc(C(c2nnnn2Cc2cccs2)N2CCN(c3ccccc3)CC2)cc1OC (configuration not stated) | -7.19% |
| Cc1ccc(C)c(SCc2nc3sc(C(=O)O)c(C)c3c(=O)[nH]2)c1 | 0.11% |
| CN(C)CCN=c1cc(-c2ccccc2)oc2ccc(Cl)cc12 | -12% |
| CCOC(=O)N1CCN(CC(=O)c2c(C)[nH]c3ccccc23)CC1 | -1.72% |
| Cc1cc2nc3c(=O)n(Cc4ccccc4)c(=O)[nH]c3nc2cc1N | -0.29% |
| CN(C)CCNC(=O)Cc1ccc([N+](=O)[O-])cc1 | -6.79% |
| COC(=O)CNC(=O)c1ccc2c(c1)S(=O)(=O)c1ccccc1C2=O | 2.96% |
| O=C(NNC(=S)NC1CC2CCC1C2)c1ccc(Cl)cc1 (configuration not stated) | -16.9% |
| COC(=O)c1c(NC(=O)c2c(Cl)cnn2C)sc(C)c1C | -11.9% |
| COc1cc(NC(=S)NCCSc2ccc(C)cc2)cc(OC)c1 | -12.2% |
| CCN(c1ccccc1)S(=O)(=O)c1ccc(NC(=O)C(C)(C)C)cc1 | 4.53% |
| Cc1nn(CC#N)c(=O)n1N(C)c1ncc(C(F)(F)F)cc1Cl | -20.5% |
| Oc1c(Cl)cc(Cl)c(Cl)c1Cc1c(O)c(Cl)cc(Cl)c1Cl | 82.8% (active) |
| O=C(Nc1ccncc1)c1cc(-c2ccccn2)nc2ccc(Br)cc12 | 44.9% |
| CCOC(=O)c1cc2c(=O)n3ccccc3nc2n(CC(C)C)c1=NC(=O)c1c(-c2c(F)cccc2Cl)noc1C | -8.06% |
| COCCCNC(=S)N(Cc1ccccc1)Cc1ccc(F)cc1 | -1.09% |

| Compound | inhibition |
| --- | --- |
| Cc1cc(OCCCCOc2ccc(C#N)cc2)ccc1[N+](=O)[O-] | -4.45% |
| CCC(=O)Nc1ccc(S(=O)(=O)NCC2CCCO2)cc1 (configuration not stated) | -9.79% |
| COc1cc(OC)c(/C=N/NC(=O)c2ccc([N+](=O)[O-])cc2)cc1Br | 5.09% |
| Cc1ccc(S(=O)(=O)N(C)C)cc1NC(=O)c1n[nH]c(=O)c2ccccc12 | 1.22% |
| O=C(COC(=O)Cn1cnc2ccccc2c1=O)NCC12CC3CC(CC(C3)C1)C2 | 1.53% |
| OCCN(Cc1ccccc1)Cc1ccc(Cl)cc1 | 42.7% |
| Fc1ccc(N2CCN(Cc3cnc(Oc4ccc(Br)cc4)s3)CC2)cc1 | -11.7% |
| O=C(Nc1ccc(Cl)cn1)c1cnn2cccnc12 | 81.6% (active) |
| Cc1c(C)c(C)c2[nH]c(=S)[nH]c2c1C | -0.36% |
| COc1ccccc1CNC(=O)C1CCN(S(C)(=O)=O)CC1 | 74% (active) |
| CCc1ccc(S(=O)(=O)NCC(O)COc2ccc(OC)cc2)cc1 (configuration not stated) | -1.31% |
| O=C1c2ccccc2NC(c2ccccn2)N1NS(=O)(=O)c1ccccc1 (configuration not stated) | 5.35% |
| Cc1cc(NC(=O)CSc2nc(C(C)C)nc3sc4c(c23)CCC(C)C4)no1 (configuration not stated) | 2.28% |
| COCn1c(COc2ccccc2)nc2ccccc21 | 0.06% |
| COC(=O)c1sc(SC)c(S(=O)(=O)C(C)C)c1N/N=C(\C#N)S(=O)(=O)c1ccccn1 | -11.7% |
| CSc1n[nH]c(=S)n1N | -10% |
| O=C(Nc1cccnc1)c1cc2cc(Br)ccc2oc1=O | 82.5% (active) |
| CCOC(=O)C1CCN(C(=O)/C=C/c2cc(OC)c(OC)c(OC)c2)CC1 | -11.5% |
| Cc1ccc2nc(NCCCNC(=O)c3cnccn3)c(C#N)cc2c1 | 70.8% (active) |
| COc1ccccc1N1CCN(Cc2ccc(OC)c3ccccc23)CC1 | 37.2% |
| O=C(Nc1ccc([N+](=O)[O-])cc1)C1(c2ccccc2)CCOCC1 | -1.28% |

| Compound | inhibition |
| --- | --- |
| CCCCCC(=O)Nc1ccc(C(=O)N/N=C/c2ccc([N+](=O)[O-])cc2)cc1 | -13.5% |
| O=C(c1ccc2c(c1)N(Cc1ccc(F)cc1)C(=O)c1ccccc1S2(=O)=O)N1CCN(c2ccccn2)CC1 | -4.43% |
| O=C(NCc1cccs1)c1cc(-c2ccccn2)nc2ccc(Br)cc12 | 90.8% (active) |
| CCN(CC)CCNCC(=O)Nc1ccc(Oc2ccccc2)cc1 | 20.5% |
| Fc1ccccc1COc1ccccc1CNCc1ccncc1 | 75.9% (active) |
| COc1ccc(-n2c(SCC(=O)Nc3sc4c(c3C#N)CCCC4)nnc2-c2ccc(O)cc2)cc1 | 87.9% (active) |
| CCOc1ccc(N=C2NC(=O)S/C2=C\c2ccc(O)cc2)cc1 | 70.4% [fluorescence artefact?] (active) |
| CCc1cc2c(NC3CCCC3)ncnc2s1 | 12.9% |
| COc1cc(/C=N/N=C(\N)c2nonc2N)cc(OC)c1OC | -22.2% |
| O=C(CN1CCN(C2CCCCC2)CC1)Nc1ccccc1N1CCCCC1 | 72.6% (active) |
| Cc1ccc(C(=O)/C=C/Nc2ccc(S(=O)(=O)Nc3onc(C)c3C)cc2)cc1 | -24.4% |
| Cn1nnnc1SCc1cc(=O)[nH]c2ccccc12 | 8.32% |
| CCC(=O)c1ccc(OCC(=O)Nc2ccc3nc(C)sc3c2)cc1 | 4.78% |
| Cc1ccc(NC(=O)c2nc[nH]c2C(=O)N[C@@H](CCCCNC(=O)OC(C)(C)C)C(=O)OC(C)(C)C)cc1 | -8.93% |
| Cc1ccc(OCC(=O)NC(C)c2ccccc2)c([N+](=O)[O-])n1 (configuration not stated) | 7.44% |
| Cn1cc(/C=C/C(=O)N2CCCC(C(=O)c3ccc(C(F)(F)F)cc3)C2)cn1 (configuration not stated) | -7.47% |
| CCCN(CCC)S(=O)(=O)c1ccc(C(=O)N2CC3CCC(CC3)C2)cc1 | -3.48% |
| CCc1cc2c(N3CCN(c4nnc(CC)s4)CC3)ncnc2s1 | 76.6% (active) |
| COc1ccc(NC(=S)N2CCc3cc(OC)c(OC)cc3C2)cc1 | -0.16% |
| OC(c1ccccc1)C(CN1CCOCC1)c1ccccc1 (configuration not stated) | 6.57% |

— PubChem BioAssay AID781 (Emory University Molecular Libraries Screening Center, 2007)
